# Experimental data: PubChem BioAssay (NCATS)
# Records with an inconclusive call do not appear. Calls of active or inactive are those of the source. Calls follow the shape of the dose curve; as a rule, active = well fitted inhibition curve with a large enough effect; inconclusive = small, poorly fitted or top-dose-only effect; inactive = flat fitted curve, though single readings scatter.
# Target: Calcium and integrin-binding protein 1 (Homo sapiens) (UniProt Q99828)
# Assay: Primary qHTS for Identification of Calcium Integrin Binding Protein 1 (CIB1) Competitor (AID 1508620); also: top concentration of the series differs between compounds
# Details: CIB1-GST / FITC-alphaIIb peptide fluorescence polarization; series mostly up to 114 µM; activity change, negative = inhibition: at the top concentration
# In short: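 Fluorescence polarization competition: GST-tagged CIB1 (1 uM final) preincubated with compound 15 min at room temperature, then FITC-labelled alphaIIb peptide (100 nM final) added. After 15 min at room temperature, polarization read at Ex 480/Em 540.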
# % is scaled to controls: 0 for no effect and ±100 for the full control effect.
# Calcium and integrin-binding protein 1 (Homo sapiens), sequence (Q99828 whole entry, looked up): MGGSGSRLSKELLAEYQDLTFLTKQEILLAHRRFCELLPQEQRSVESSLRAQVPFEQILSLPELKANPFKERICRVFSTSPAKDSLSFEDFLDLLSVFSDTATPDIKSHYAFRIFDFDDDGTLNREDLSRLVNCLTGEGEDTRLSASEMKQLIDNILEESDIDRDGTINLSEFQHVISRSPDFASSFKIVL
row,SMILES,"activity change, negative = inhibition"
1,O=C(Nc1cccc([S+](=O)([O-])Nc2ccccc2F)c1)c1ccccc1,1.8% (inactive)
2,Cn1nnnc1Sc1ncnc2scc(-c3ccc(C#N)cc3)c12,-2.04% (inactive)
3,Cc1cccc(C)c1OCc1cccc(C2Nc3ccccc3C(=O)N2Cc2ccco2)c1 (centres undefined),-0.231% (inactive)
4,CN(C)CCCNc1ccc(NC(=O)c2cccs2)cn1,0.751% (inactive)
5,O=C1CCCC2=C1C1(CCSC1)N=C(Nc1nc3ccccc3o1)N2 (centres undefined),-24.2% (inactive)
6,NC(=O)C1CCN(c2nc(-c3ccc(OC(F)(F)F)cc3)cs2)CC1,2.75% (inactive)
7,O=C(OCC#CCSc1nnc(-c2cccc3ccccc23)s1)c1cccs1,-10.7% (inactive)
8,O=S1(=O)N=C(Oc2cccc(C(F)(F)F)c2)c2ccccc21,-0.689% (inactive)
9,COc1ccc(C(=O)N(Cc2ccccc2)Cc2ccco2)c(O)c1,-8.23% (inactive)
10,O=C1CCc2cc(S(=O)(=O)Nc3ccc(F)c(Cl)c3)ccc2N1,-3.43% (inactive)
11,O=C(Nc1ccc(O)c2ncccc12)c1ccccc1F,-19.4% (inactive)
12,N=c1c2c(ccn1Cc1ccccc1)Oc1ccc3ccccc3c1C2c1ccccc1 (centres undefined),9.47% (inactive)
13,O=C(CCc1ccccc1)Nc1ncnc2c1C(c1ccccc1)c1c(ccc3ccccc13)O2 (centres undefined),0.23% (inactive)
14,Oc1c(CN2CCCCC2)cc(COCc2ccccc2)c2cccnc12,-7.75% (inactive)
15,O=C1c2ccccc2C(=O)N1c1cccc2cnccc12,-6.6% (inactive)
16,NC(=O)C1CCN(c2nc(-c3cccc(Cl)c3)cs2)CC1,1.55% (inactive)
17,Cc1noc(C)c1-c1cccc(-c2nn3c(=O)cc(N4CCNCC4)nc3s2)c1,-3.2% (inactive)
18,COc1ccc(N2Cc3cccc(C(=O)O)c3C2=O)cc1OC,-0.408% (inactive)
19,Nc1ccccc1OC1=NS(=O)(=O)c2ccccc21,-4.94% (inactive)
